Assay results as given in PubChem BioAssay (EPA / NIEHS).
Inconclusive results are not listed. Calls of active or inactive are those of the source. How the source made its calls, unless noted: active means hit-call score of the fitted dose curve at least 0.9, where 1 is the maximum; inconclusive means response in the unintended direction; inactive means score below 0.9.

Assays:
[1] = read-out: xenobiotic metabolism (CYP1A2), CYP1A2 (gene 1544); assay: CLD_CYP1A2_24hr: CellzDirect (CLD) Gene Expression Assay for xenobiotic metabolism (CYP1A2) at 24 hours (AID 2283683)
Method in brief: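 CYP1A2 mRNA induction measured by quantitative nuclease protection (chemiluminescent) in human primary hepatocytes 24 h after multi-concentration chemical dosing with daily fresh solutions. DMSO (0.2%) baseline; positive-direction fitting; morphology-based cytotoxicity noted.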

[2] = read-out: ABC Transporter (ABCB1), ABCB1 (gene 5243); assay: CLD_ABCB1_24hr: CellzDirect (CLD) Gene Expression Assay for ABC Transporter (ABCB1) at 24 hours (AID 2283684)
Method in brief: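 ABCB1 mRNA induction versus 0.2% DMSO vehicle was read by qNPA chemiluminescence at 24 h. Cultured human hepatocytes from two donor preparations received daily fresh dosing, and phase-contrast cytotoxicity calls were annotated alongside the data.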

[3] = read-out: Glyceraldehyde-3-phosphate dehydrogenase (Homo sapiens) (UniProt P04406); assay: CLD_GAPDH_24hr: CellzDirect (CLD) Gene Expression Assay for Baseline Control (Glyceraldehyde 3-phosphate dehydrogenase) at 24 hours (AID 2283692)
Method in brief: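 GAPDH baseline-control readout: qNPA chemiluminescent mRNA signal in human primary hepatocytes harvested 24 h after daily dosing, normalised to 0.2% DMSO with positive fitting direction; cytotoxicity annotated by phase-contrast morphology.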

[4] = read-out: glucuronosyltransferase (UGT1A1), UGT1A1 (gene 54658); assay: CLD_UGT1A1_24hr: CellzDirect (CLD) Gene Expression Assay for glucuronosyltransferase (UGT1A1) at 24 hours (AID 2283696)
Method in brief: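 UGT1A1 transcript induction was measured by quantitative nuclease protection assay (chemiluminescence) in human hepatocyte cultures 24 h after daily fresh dosing, with 0.2% DMSO as vehicle and baseline.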

[5] = read-out: Cytochrome P450 3A4 (Homo sapiens) (UniProt P08684); assay: CLD_CYP3A4_48hr: CellzDirect (CLD) Gene Expression Assay for xenobiotic metabolism (CYP3A4) at 48 hours (AID 2283698)
Method in brief: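 CYP3A4 induction read by qNPA chemiluminescence after 48 h, with fresh dosing solutions on consecutive days, in cultured human hepatocytes (two donors). Vehicle 0.2% DMSO as baseline; microscopy-based cytotoxicity annotated yes/no alongside data.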

[6] = read-out: Cytochrome P450 2B6 (Homo sapiens) (UniProt P20813); assay: CLD_CYP2B6_48hr: CellzDirect (CLD) Gene Expression Assay for xenobiotic metabolism (CYP2B6) at 48 hours (AID 2283699);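 further: actives raise transcript level above DMSO so potency reflects induction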
Method in brief: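 CYP2B6 transcript induction, read by quantitative nuclease protection (S1 digestion, chemiluminescent detection) 48 h after dosing, is fitted upward against 0.2% DMSO. Cultured human liver primary cells, two donor preparations, received fresh chemical daily over multiple concentrations.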

[7] = read-out: xenobiotic metabolism (CYP1A1), CYP1A1 (gene 1543); assay: CLD_CYP1A1_48hr: CellzDirect (CLD) Gene Expression Assay for xenobiotic metabolism (CYP1A1) at 48 hours (AID 2283705)
Method in brief: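 CYP1A1 transcript measured by quantitative nuclease protection (chemiluminescent) 48 h after two daily treatments of human hepatocyte cultures, versus 0.2% DMSO. Morphology-based cytotoxicity flags accompany data; two donor preparations used.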

[8] = read-out: Glyceraldehyde-3-phosphate dehydrogenase (Homo sapiens) (UniProt P04406); assay: CLD_GAPDH_48hr: CellzDirect (CLD) Gene Expression Assay for Baseline Control (Glyceraldehyde 3-phosphate dehydrogenase) at 48 hours (AID 2283706);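 further: active means higher GAPDH mRNA than DMSO vehicle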
Method in brief: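 GAPDH baseline-control readout: qNPA chemiluminescent mRNA quantitation in human liver primary cells 48 h after daily dosing on two consecutive days, vehicle 0.2% DMSO; gain of signal fitted against DMSO, cytotoxicity flagged by phase-contrast morphology.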

[9] = read-out: organic anion transporter (SLCO1B1), SLCO1B1 (gene 10599); assay: CLD_SLCO1B1_48hr: CellzDirect (CLD) Gene Expression Assay for organic anion transporter (SLCO1B1) at 48 hours (AID 2283707)
Method in brief: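 SLCO1B1 transcript quantified by qNPA with chemiluminescent readout after 48 h of once-daily chemical exposure. Cultured human primary hepatocytes came from two donors, with 0.2% DMSO vehicle; positive-direction fitting against DMSO, cytotoxicity flagged by morphology.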

[10] = read-out: alkyl and aryl transferase (GSTA2), GSTA2 (gene 2939); assay: CLD_GSTA2_48hr: CellzDirect (CLD) Gene Expression Assay for alkyl and aryl transferase (GSTA2) at 48 hours (AID 2283708);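 further: active means mRNA induction above DMSO vehicle baseline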
Method in brief: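 GSTA2 mRNA quantified by qNPA chemiluminescence in human primary hepatocyte lysates after 48 h of daily fresh chemical dosing. Increases fitted against 0.2% DMSO vehicle baseline; cytotoxicity from morphology annotated yes/no.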

[11] = read-out: glucuronosyltransferase (UGT1A1), UGT1A1 (gene 54658); assay: CLD_UGT1A1_48hr: CellzDirect (CLD) Gene Expression Assay for glucuronosyltransferase (UGT1A1) at 48 hours (AID 2283709);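 further: actives increase expression relative to DMSO so potency refers to induction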
Method in brief: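 Quantitative nuclease protection assay (chemiluminescent) for UGT1A1 mRNA at 48 h in human hepatocyte cultures from two donors, redosed daily with fresh solutions. Induction fitted relative to 0.2% DMSO; phase-contrast morphology annotated cytotoxicity.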

[12] = read-out: alkyl and aryl transferase (GSTA2), GSTA2 (gene 2939); assay: CLD_GSTA2_24hr: CellzDirect (CLD) Gene Expression Assay for alkyl and aryl transferase (GSTA2) at 24 hours (AID 2283693)
Method in brief: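 GSTA2 transcript levels were quantified by quantitative nuclease protection assay in primary human hepatocytes 24 h after daily dosing with fresh solutions at multiple concentrations; 0.2% DMSO vehicle as baseline, cytotoxicity flagged morphologically.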

[13] = CLD_ACTIN_48hr: CellzDirect (CLD) Gene Expression Assay for Baseline Control (Actin) at 48 hours (AID 2283702)
Method in brief: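 Background-control actin mRNA read by qNPA chemiluminescence at 48 h. Human hepatocyte cultures from two donors received fresh multi-concentration chemical doses daily for two days; 0.2% DMSO served as vehicle baseline.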

[14] = Tanguay_ZF_120hpf_ActivityScore_legacy: (Legacy) Oregon State University Tanguay Lab 120 Hour Post-fertilization zebrafish Assay Score for Activity (AID 2283742)
Method in brief: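 Dechorionated 5D embryos, one per well, static exposure 6–120 hpf, 28C, sealed and dark; final DMSO 0.64% (vol/vol). Brightfield binary scoring of mortality plus 18 endpoints; gain-of-signal fit versus DMSO baseline.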

[15] = read-out: Cytochrome P450 2B6 (Homo sapiens) (UniProt P20813); assay: CLD_CYP2B6_24hr: CellzDirect (CLD) Gene Expression Assay for xenobiotic metabolism (CYP2B6) at 24 hours (AID 2283686)
Method in brief: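 qNPA chemiluminescent measurement of mRNA at 24 hours in human primary hepatocyte cultures from two donor preparations, with daily fresh dosing and 0.2% DMSO vehicle as baseline. Morphology-based cytotoxicity flagged yes/no.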

[16] = STM_H9_CystineISnorm_perc: Stemina devTOX quickPredict H9 human embryonic stem cell (hESC)-based Assay for Cystine (CYSS) Metabolite Biomarker, Normalized (AID 2283713; active means hit-call score of the fitted dose curve at least 0.9, where 1 is the maximum; inactive means score below 0.9)
Method in brief: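 Cells are held undifferentiated and treated for 72h, receiving fresh medium with compound every 24h. Cystine secreted during the final day is quantified by UPLC-HRMS against a labeled spike-in, then expressed relative to the DMSO vehicle median.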

[17] = STM_H9_OrnCyssISnorm_ratio: Stemina devTOX quickPredict H9 human embryonic stem cell (hESC)-based Assay for Ornithine (ORN):Cystine (CYSS) Ratio (AID 2283714)
Method in brief: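 UPLC-HRMS of spent media: ORN/CYSS ratio of internal-standard-normalized percentages, DMSO (0.1%) baseline. Pluripotent H9 hESCs, 72h exposure, daily re-dosing with fresh media; last 24h media collected.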

[18] = CEETOX_H295R_MTT_cell_viability: Viability Assessment in the CeeTox HT-H295R MTT Assay (AID 2283718; active means hit-call score of the fitted dose curve at least 0.9, where 1 is the maximum; inactive means score below 0.9;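 on AC50: curve fitted both ways so AC50 may mark viability loss or gain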)
Method in brief: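 Human H295R adrenal cells, prestimulated 48 h with 10 uM forskolin, were exposed 48 h to chemicals in 0.1% DMSO. Viability was measured in the same wells by MTT (0.5 mg/ml, 4 h, 37 C), absorbance 570/650 nm, as percent of controls.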

[19] = read-out: sulfotransferase (SULT2A), SULT2A1 (gene 6822); assay: CLD_SULT2A_24hr: CellzDirect (CLD) Gene Expression Assay for sulfotransferase (SULT2A) at 24 hours (AID 2283694)
Method in brief: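 mRNA is measured by qNPA: probe hybridisation, S1 nuclease digestion, chemiluminescence, in lysates from human primary hepatocytes harvested 24 h after daily dosing. Vehicle was 0.2% DMSO. Phase-contrast microscopy flagged cytotoxicity (yes/no).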

Measured: AC50

Chain of Glyceraldehyde-3-phosphate dehydrogenase (Homo sapiens) (P04406 whole entry, looked up): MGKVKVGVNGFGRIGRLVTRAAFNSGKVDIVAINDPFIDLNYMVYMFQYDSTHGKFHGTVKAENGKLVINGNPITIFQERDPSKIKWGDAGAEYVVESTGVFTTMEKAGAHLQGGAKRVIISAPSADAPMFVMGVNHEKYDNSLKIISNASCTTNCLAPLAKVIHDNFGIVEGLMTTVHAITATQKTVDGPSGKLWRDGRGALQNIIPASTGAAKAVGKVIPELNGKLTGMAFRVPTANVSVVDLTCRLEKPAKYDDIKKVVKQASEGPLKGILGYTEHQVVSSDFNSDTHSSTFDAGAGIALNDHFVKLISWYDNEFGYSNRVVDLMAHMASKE
Chain of Cytochrome P450 3A4 (Homo sapiens) (P08684 whole entry, looked up): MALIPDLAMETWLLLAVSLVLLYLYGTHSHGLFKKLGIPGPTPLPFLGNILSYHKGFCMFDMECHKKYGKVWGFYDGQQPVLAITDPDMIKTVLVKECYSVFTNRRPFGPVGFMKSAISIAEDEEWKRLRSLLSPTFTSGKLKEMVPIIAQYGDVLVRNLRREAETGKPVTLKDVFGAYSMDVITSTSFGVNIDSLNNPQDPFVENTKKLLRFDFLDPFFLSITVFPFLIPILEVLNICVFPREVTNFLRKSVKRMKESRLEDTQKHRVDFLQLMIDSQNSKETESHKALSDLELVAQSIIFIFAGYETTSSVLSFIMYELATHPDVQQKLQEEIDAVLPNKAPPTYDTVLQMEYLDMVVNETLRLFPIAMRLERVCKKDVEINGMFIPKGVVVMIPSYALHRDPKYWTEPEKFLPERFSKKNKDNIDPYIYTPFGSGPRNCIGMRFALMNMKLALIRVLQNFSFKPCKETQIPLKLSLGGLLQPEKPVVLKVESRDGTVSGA

CCOc1nc(NC)nc(NC(=O)NS(=O)(=O)c2ccccc2C(=O)OC)n1
active: [1] 7.74 µM | [7] 20 µM
inactive: [2] | [3] | [4] | [5] | [6] | [8] | [9] | [10] | [11]

OCCOc1ccccc1
inactive: [1] | [2] | [3] | [12] | [6] | [13] | [10] | [14]

O=S1OCC2C(CO1)C1(Cl)C(Cl)=C(Cl)C2(Cl)C1(Cl)Cl (stereo not drawn)
inactive: [2] | [12] | [14]
active: [15] 2.56 µM | [5] 9.22 µM | [6] 0.98 µM | [16] 82 µM | [17] 77.1 µM

COP(=S)(OC)Oc1ccc(SC)c(C)c1
active: [1] 9.72 µM | [6] 4.48 µM | [7] 33.4 µM
inactive: [5] | [18]

ClC1C(Cl)C(Cl)C(Cl)C(Cl)C1Cl (stereo not drawn)
active: [6] 0.0441 µM
inactive: [2] | [19] | [10] | [18] | [14]

O=S(=O)(O)C(F)(F)C(F)(F)C(F)(F)C(F)(F)C(F)(F)C(F)(F)C(F)(F)C(F)(F)F
inactive: [1] | [3] | [12] | [19] | [5] | [6] | [13] | [7] | [8] | [9] | [16] | [17]

O=C(Nc1ccccc1)Nc1cnns1
inactive: [3] | [5] | [10] | [14]
active: [1] 6.13 µM | [6] 5.63 µM | [7] 20 µM | [16] 58.7 µM | [17] 58.3 µM | [18] 65.5 µM

O=[N+]([O-])/N=C1\NCCN1Cc1ccc(Cl)nc1
inactive: [2] | [3] | [12] | [19] | [4] | [5] | [6] | [13] | [7] | [8] | [10] | [18] | [14]
